# A selection: hits, their analogues and other compounds. The true share with any hit is near 0.85%.
# EBNA-1 inh: blocks EBNA-1 binding to DNA. inhibition, % at 14.8 µM. AID 1950. EBNA-1 DNA binding, fluorescence polarization. 0.34% of 300,000 active; in the data active = inhibition above about 28%
# E coli Lon inh: E. coli protease La inhibition; P0A9M0; purified E. coli Lon protease, fluorescence polarization; inhibition, % at 7.94 µM; 0.42% of 360,000 active; AID 602123; in the data active = inhibition above about 13%, passing the limit was not always enough
# Target sequence (P0A9M0 whole entry, looked up): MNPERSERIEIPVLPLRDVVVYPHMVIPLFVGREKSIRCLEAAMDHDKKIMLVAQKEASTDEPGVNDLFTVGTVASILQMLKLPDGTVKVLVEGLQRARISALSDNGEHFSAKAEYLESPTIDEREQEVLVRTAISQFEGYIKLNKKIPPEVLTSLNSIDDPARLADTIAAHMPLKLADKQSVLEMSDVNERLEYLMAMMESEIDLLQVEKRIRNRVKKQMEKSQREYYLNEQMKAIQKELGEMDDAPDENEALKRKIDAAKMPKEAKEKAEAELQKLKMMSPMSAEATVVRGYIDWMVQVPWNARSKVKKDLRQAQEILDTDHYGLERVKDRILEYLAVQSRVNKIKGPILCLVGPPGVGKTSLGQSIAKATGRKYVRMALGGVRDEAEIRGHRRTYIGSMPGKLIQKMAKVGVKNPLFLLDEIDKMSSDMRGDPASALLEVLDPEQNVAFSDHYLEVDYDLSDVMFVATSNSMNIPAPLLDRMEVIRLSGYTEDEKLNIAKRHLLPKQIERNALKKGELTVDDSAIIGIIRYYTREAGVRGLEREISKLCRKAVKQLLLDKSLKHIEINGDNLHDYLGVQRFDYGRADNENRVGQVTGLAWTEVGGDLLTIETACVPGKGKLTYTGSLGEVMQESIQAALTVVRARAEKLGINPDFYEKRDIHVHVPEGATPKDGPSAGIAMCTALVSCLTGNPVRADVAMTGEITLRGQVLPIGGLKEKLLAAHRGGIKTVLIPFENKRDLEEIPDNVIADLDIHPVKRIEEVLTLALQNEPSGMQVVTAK
# ZTA DNA inh: counter-screen for EBNA-1 inhibitors: inhibitors of Epstein-Barr virus ZTA; P03206; ZTA-DNA binding, fluorescence polarization; AID 2234; 0.15% of 320,000 active; inhibition, % at 11 µM; in the data active = inhibition above about 33%
# LANA DNA inh: inhibitors of KSHV LANA C-terminal domain DNA binding; MBP-C-LANA/FAM-LBS DNA binding, fluorescence polarization; inhibition, % at 9 µM; 0.078% of 340,000 active; AID 504423;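 active = highest replicate inhibition at or above 60% at 9 µM, even if other replicates fall short; inactive = all replicates below 60% inhibition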
# Keap1-Nrf2 PPI: disrupts human Keap1 binding to Nrf2 peptide; Q14145; Keap1 Kelch-Nrf2 peptide fluorescence polarization, 1536-well; inhibition, % at 9.4 µM; 0.15% of 340,000 active; AID 504523; in the data active = inhibition above about 12%;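 also: human Keap1 Kelch domain with fluorescein labeled Nrf2 9mer peptide probe; higher means more block of Keap1 binding to Nrf2 peptide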
# Hits are given with their value; . = inactive; / = no result shown; + = active, no number.
SMILES,EBNA-1 inh,E coli Lon inh,ZTA DNA inh,LANA DNA inh,Keap1-Nrf2 PPI
O=C(O)c1ccc(CSc2nc3ccccc3c(=O)n2-c2ccccc2)cc1,.,.,.,.,30
CCOC(=O)[C@H]1[C@H]2COc3ccc(Cl)cc3[C@@H]2N2C(=O)CN(Cc3ccc(Cl)cc3)C(=O)[C@@]12C,/,.,.,.,.
CCN(CC)c1ccc(N=Cc2ccc(N(CC)CC)cc2O)cc1,129,.,192,.,.
COc1ccc(CC(=O)NNc2ncnc3c2cnn3-c2ccc(C)cc2)cc1,97,.,.,.,.
COC(=O)Oc1ccc(/C=C/C(=O)OC(C)C)cc1OC(=O)OC,.,.,.,.,.
N#C/C(=C\c1ccc(O)c(O)c1)C(=O)c1ccc(O)c(O)c1,.,.,.,69,.
Cc1c(C(=O)NCc2ccc(F)cc2)sc(=O)n1Cc1ccccc1,/,.,/,/,/
O=C(O)c1ccccc1NS(=O)(=O)c1ccc(N/N=C/c2ccc(O)c(O)c2)c([N+](=O)[O-])c1,/,.,/,80,.
COC1CCN(Cc2c(C(=O)N3CCN(C4CCCCC4)CC3)nc3ccccn23)CC1,.,.,.,.,.
O=c1cc(O)c2ccc(O)cc2o1,.,.,.,.,.
NC(=NCCc1c[nH]c2ccccc12)NC(=O)c1ccc(Cl)cc1,.,.,.,81,.
CCOc1ccc(-c2c(C)sc3nc[nH]c(=O)c23)cc1,.,.,.,.,.
Cc1cn(CC(=O)NCCc2ccccn2)c(=O)[nH]c1=O,/,.,/,.,.
O=C(CNC(=O)c1ccccc1)N/N=C/C=C/c1ccccc1,.,.,.,.,.
CCc1nc2ccc(C(=O)N3CCN(C(=O)c4ccco4)CC3)cn2c1N(C)C(=O)c1cccc(OC)c1,/,.,/,/,/
O=C(OC[C@H]1O[C@@H](OC(=O)c2cc(O)c(O)c(OC(=O)c3cc(O)c(O)c(O)c3)c2)[C@H](OC(=O)c2cc(O)c(O)c(OC(=O)c3cc(O)c(O)c(O)c3)c2)[C@@H](OC(=O)c2cc(O)c(O)c(OC(=O)c3cc(O)c(O)c(O)c3)c2)[C@@H]1OC(=O)c1cc(O)c(O)c(OC(=O)c2cc(O)c(O)c(O)c2)c1)c1cc(O)c(O)c(OC(=O)c2cc(O)c(O)c(O)c2)c1,86,/,87,/,/
O=c1ccc2cc3c([nH]c4ccc(Br)cc43)oc-2c1O,.,.,.,.,55
COC(=O)c1ccc(/C=N\N2CCN(Cc3ccc(C)cc3)CC2)cc1,.,142,.,.,.
N#CC1(C#N)C(c2ccccc2)OC23CCCCCC2C1(C#N)C(=N)O3 (centres undefined),.,.,.,.,.
COc1ccc(C2=NN(c3nc(-c4ccccc4)c(CC(=O)O)s3)C(c3ccco3)C2)cc1 (centres undefined),40,.,.,.,.
C/C(N)=C(/C#N)C(=O)CSc1nnc(COc2cc(C)ccc2C)o1,38,.,53,.,.
CC1(C(=O)NCc2cccc(C(F)(F)F)c2)CCN1CCc1ccccc1 (centres undefined),/,.,/,/,/
N=C1/C(=C/c2ccc(-c3cccc(C(=O)O)c3)o2)C(=O)N=C2SC=C(c3ccccc3)N12,60,.,35,.,.
Cc1ccccc1NC(=O)CN1C(=O)N/C(=C\c2ccc(N3CCOCC3)c(F)c2)C1=O,56,.,.,.,.
Cc1ccc(NC(=S)Nc2ccc3nc(-c4ccccn4)c(-c4ccccn4)nc3c2)cc1C,.,120,.,.,.
SMILES,EBNA-1 inh,E coli Lon inh,ZTA DNA inh,LANA DNA inh,Keap1-Nrf2 PPI
O=c1ccc2[n+]([O-])c3ccc(O)cc3oc-2c1,/,.,/,.,101
O=C(COc1ccc2c3c(c(=O)oc2c1)CCC3)Nc1ccc(CCO)cc1,.,.,.,.,.
O=C(CN1CCCC1)Nc1c(C(=O)C2CC2)oc2ccccc12,.,.,.,.,.
CCN(CC)c1ccc(C=Nc2ccc(N(C)C)cc2)c(O)c1,+,.,+,.,.
COc1ccc(C(=O)c2ccc(CC#N)s2)cc1,.,.,.,.,.
Cc1cccc(C)c1-n1nnnc1-c1nc2cc3ccccc3cc2[nH]c1=O,/,.,/,/,/
Cc1ccc(N2CCN(S(=O)(=O)c3ccc4c(c3)n(C)c(=O)c(=O)n4C)CC2C)cc1 (centres undefined),.,.,.,.,.
Cc1c(Cl)cccc1NS(=O)(=O)c1ccc2c(c1)C1C=CCC1C(c1ccc(C(=O)O)cc1)N2 (centres undefined),.,.,.,111,.
O=C(COc1ccc2c(-c3ccccc3)cc(=O)oc2c1)Nc1cccnc1,.,.,.,.,.
CCC1CCCCN1CCCNC(=O)CSc1nc2nc(C)c(Cc3ccc(C)cc3)c(C)n2n1 (centres undefined),.,.,.,.,.
CC(NC(=O)c1cc(-c2cccnc2)nc2ccc(Br)cc12)C1CCCO1 (centres undefined),160,.,151,.,.
CCCCNC(=O)c1nc(-c2ccncc2)oc1-c1ccccc1,/,.,/,/,/
OC(c1ccccc1)(c1nc(-c2ccc(Cl)cc2)cs1)C(F)(F)F (centres undefined),/,.,/,/,/
CC1(OC(=O)C2CCCC2)C(=O)C=C2C=C(c3ccsc3)N(CCc3ccccn3)C=C2C1=O (centres undefined),.,19,.,.,.
N#Cc1c(N2CCCC(O)C2)nc(N)c2c(N)nc3c(c12)CC(=O)N3C12CC3CC(CC(C3)C1)C2 (centres undefined),.,35,.,.,.
Nc1nc(C(F)(F)F)cc(=O)[nH]1,.,.,.,65,.
CCOC(=O)c1cc(-c2ccccc2)sc1NC(=O)COC(=O)c1cccc(S(N)(=O)=O)c1,77,.,.,.,.
C[C@H](CO)N1C[C@H](C)[C@@H](CN(C)S(=O)(=O)c2ccc(Cl)cc2)Oc2ccc(NS(=O)(=O)c3ccccc3)cc2CC1=O,/,19,/,.,.
CCCCCCCCOc1ccc(C2OC34CCCCC3C(C#N)(C#N)C2(C#N)C(=N)O4)cc1 (centres undefined),.,27,.,.,28
Cc1sc2nc(C(C)C)nc(SCC(=O)NC3CC3)c2c1C,129,.,69,.,.
COc1ccc(C2C(C#N)=C(N)OC3=C2C(=O)CC(C)(C)C3)c([N+](=O)[O-])c1OC (centres undefined),.,.,.,.,.
CC(C)(C)n1nnnc1CN(Cc1ccco1)Cc1cc2cc3c(cc2[nH]c1=O)OCO3,.,.,.,.,.
Cc1ccc(Nc2nc(-c3ccc(S(=O)(=O)N4CCOCC4)cc3)cs2)cc1Cl,31,.,.,.,.
NNc1nnc2c3cc(F)ccc3n(Cc3ccccc3)c2n1,.,.,.,62,.
CC(CCC(C)C(C)(C)C)[C@@H]1CC[C@H]2C3C[C@H](OS(O)(=S)=S)[C@H]4C[C@H](OS(O)(=S)=S)[C@@H](OS(O)(=S)=S)C[C@]4(C)[C@H]3CC[C@]12C (some centres undefined) (tested in a mixture with another compound),/,36,/,123,84
Cc1ccc(S(=O)(=O)N/N=C/c2cc(Br)c(C)o2)cc1,.,17,.,.,.
O=C1CC(=O)N(Cc2ccco2)C(=O)N1,.,.,.,94,.
